Each structure is given as a SMILES string. Activity calls are given as the source filed them. Where a call stands in place of a potency, no number is given. Calls come from the whole dose curve.

Sequence of Acetylcholinesterase (Homo sapiens) (P22303 whole entry, looked up): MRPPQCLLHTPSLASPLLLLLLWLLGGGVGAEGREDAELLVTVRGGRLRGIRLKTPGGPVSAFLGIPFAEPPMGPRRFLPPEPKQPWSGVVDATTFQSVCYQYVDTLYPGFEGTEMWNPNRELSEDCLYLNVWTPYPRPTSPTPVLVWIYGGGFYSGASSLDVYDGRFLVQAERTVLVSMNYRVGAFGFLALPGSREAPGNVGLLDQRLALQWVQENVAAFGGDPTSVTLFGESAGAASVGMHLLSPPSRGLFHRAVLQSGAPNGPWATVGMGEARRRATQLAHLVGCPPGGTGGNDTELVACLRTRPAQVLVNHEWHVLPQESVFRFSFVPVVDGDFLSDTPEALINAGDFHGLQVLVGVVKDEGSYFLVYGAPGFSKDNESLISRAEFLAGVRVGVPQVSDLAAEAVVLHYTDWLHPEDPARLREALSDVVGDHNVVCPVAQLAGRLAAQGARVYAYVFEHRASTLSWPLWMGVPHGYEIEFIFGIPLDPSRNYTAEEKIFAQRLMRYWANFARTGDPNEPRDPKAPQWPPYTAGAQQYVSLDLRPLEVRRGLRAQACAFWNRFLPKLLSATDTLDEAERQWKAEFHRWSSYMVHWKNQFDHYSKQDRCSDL

For the test, the target named is Acetylcholinesterase (Homo sapiens) (UniProt P22303). The test is described as follows: Acetylcholinesterase (AChE) small molecule antagonists: enzyme-based qHTS assay with human liver microsomes (AID 1347399). Note: nearly all actives have a fitted effect of over 60% in size. To be noted: Potency: qHTS inhibition; outcome: qHTS inhibition; series mostly up to 115 µM. From the text:
National Center for Advancing Translational Sciences [NCATS]
Division of Preclinical Innovation [DPI]
U.S. Environmental Protection Agency [EPA]
National Institutes of Environmental Health Sciences [NIEHS]
National Toxicology Program [NTP]
U.S. Food and Drug Administration [FDA]
Acetylcholinesterase (AChE) is the primary cholinesterase in the body that hydrolyzes a key neurotransmitter, acetylcholine. Inhibition of AChE activity can lead to neurotoxicity. The known inhibitors include organophosphorous pesticides (OP), chemical warfare agents, drugs, and various phytochemicals. Some compounds like OP compounds may need metabolic activation to be active AChE inhibitors. The cytochrome P450 (CYP) superfamily in the human microsomes is responsible for the metabolism of various endogenous and exogenous compounds.
An enzyme-based assay with the recombinant human AChE, human liver microsomes and Amplite Colormetric acetylcholinesterase assay kit (AAT Bioquest, Sunnyvale, CA) was used to evaluate compounds in the Tox21 10K library that need metabolic activation for AChE inhibition. The assay uses 5, 5-dithiobis-(2-nitrobenzoic acid) (DTNB) to quantify the thiocholine produced from the hydrolysis of acetylthiocholine by AChE.
Tox21 Assay Protocol Summary:
For the enzyme-based AChE assay with microsomes addition, a mixture of human AChE (50 mU/mL) and human liver microsomes (0.25 mg/mL, final concentration) in 3 uL/well was dispensed into black, clear-bottom 1536-well plates using a Multidrop Combi dispenser (Thermo Scientific, MA). Then, 23 nL of compound or DMSO (vehicle control) was transferred into the assay plates by a Pintool Station (Wako Automation, CA). Following compound addition, 1 uL of NADPH (0.25 mg/mL, final concentration) was transferred to the assay plate by a Flying Reagent Dispenser (Beckman Coulter, CA). The plates were incubated for 30 min at 37 C and 5% CO2, followed by the addition of 4 uL of colorimetric detection cocktail solution (DTNB, acetylthiocholine) into each well using a Flying Reagent Dispenser (Beckman Coulter, CA) and then 10 min incubation at room temperature.
For orientation: In qHTS, concentration-response curves come from the screen itself.
Turning to `O=CNc1ccccc1`, the Potency entry is “inactive”. On the same count and under the same terms, for `C[C@H](CCC(=O)NCC(=O)O)[C@H]1CC[C@H]2[C@@H]3[C@H](O)C[C@@H]4C[C@H](O)CC[C@]4(C)[C@H]3C[C@H](O)[C@]12C` the value was “inactive”. Regarding `CCC[C@@H]1C[C@@H](C(=O)N[C@@H]([C@H]2O[C@H](SC)[C@H](O)[C@@H](O)[C@H]2O)[C@@H](C)O)N(C)C1`, the Potency entry was “inactive”. On the same count and under the same terms, the value for `CCCCCCCCN(C)CCCCCCCC` was “inactive”; that for `NC(=S)N/N=C/c1cccnc1` was “inactive”.

Take `O=C(O)/C=C/c1ccc(/C=C/C(=O)O)cc1`: the Potency entry is “inactive”. Same read-out and setting: for `Clc1ccc2nsnc2c1NC1=NCCN1` the value was “inactive”; for `Cc1c(NC(C)C)c(=O)n(-c2ccccc2)n1C`, “inactive”; for `OC1(c2ccccc2)CCNCC1`, “inactive”. Same read-out and setting: for `CS(=O)(=O)c1ccc(-c2cn3ccccc3n2)cc1` the value was “inactive”; for `CC1(C)S[C@@H]2[C@H](N=CN3CCCCCC3)C(=O)N2[C@H]1C(=O)O`, “inactive”.

As for `O=[N+]([O-])c1ccc(F)c(Cl)c1`, the Potency result is “inactive”. Turning to `CC(=O)Nc1cc(S(=O)(=O)O)cc2cc(S(=O)(=O)O)c(N=Nc3ccccc3)c(O)c12`, the Potency entry is “inactive”.

Regarding `CC(C)(C)c1ccc(N)cc1`, the Potency result was “inactive”. As for `O=C1OC(=O)c2ccccc21`, the Potency result is “inactive”. Same read-out and setting: for `CC1=C(/C=C/C(C)=C/C=C/C(C)=C\C=O)C(C)(C)CCC1` the value was “inactive”.

Take `CCCC(=O)OCc1ccccc1`: the Potency result was “inactive”. Same read-out and setting: the value for `CCCCCCCCc1ccc(Nc2ccc(CCCCCCCC)cc2)cc1` was “inactive”. Turning to `Cc1cc(=O)c2c(O)c3c(O)cc(=O)c4c3c3c(cc(O)c1c23)C(C)(C)C=4O`, the activity change, negative = inhibition is 0.168% [at 23.6 µM] (inactive).

For the compound `CCCCNc1ccc(C(=O)OCCN(CC)CC)cc1`, the Potency entry is “inactive”.

As for `Nc1nnc(-c2ccc([N+](=O)[O-])o2)o1`, the Potency result is “inactive”. Same read-out and setting: the value for `O[C@@H](CNC[C@H](O)[C@H]1CCc2cc(F)ccc2O1)[C@@H]1CCc2cc(F)ccc2O1` was “inactive”; that for `CC1=C(CC(=O)O)c2cc(F)ccc2/C1=C\c1ccc(S(C)(=O)=O)cc1` was “inactive”; that for `CC(C)(C)c1ccc(-c2ccc(C(C)(C)C)cc2)cc1` was “inactive”.

`CCC(O)C(C)(C)C` (stereo not given): the Potency entry was “inactive”. Still for that read-out and setting: the value for `Nc1cccnc1N` was “inactive”; that for `Cc1oc2c(NC(=O)c3c(Cl)cccc3Cl)cccc2c1C(C)(C)O` was “inactive”. On the same count and under the same terms, the value for `C=CCN1C[C@H](C(=O)N(CCCN(C)C)C(=O)NCC)C[C@@H]2c3cccc4[nH]cc(c34)C[C@H]21` was “inactive”; that for `CC(C)(c1ccc(Oc2ccc3c(c2)C(=O)OC3=O)cc1)c1ccc(Oc2ccc3c(c2)C(=O)OC3=O)cc1` was “inactive”; that for `CCCC(C)C(O)CC` (stereo not given) was “inactive”. With `O=C(NS(=O)(=O)/C=C/c1cccs1)c1ccc(F)cc1Br`, the Potency entry is “inactive”. Take `CC(CO)(CO)[N+](=O)[O-]`: the Potency entry was “inactive”. Take `C=CCCCCCCCCCCCCCC`: the activity change, negative = inhibition is -1.13% [at 23.6 µM] (inactive). Consider `CC(C)CCCC(C)NCCC(C)C` (stereo not given), for which the Potency entry is “inactive”. The same measure, in the same setting: for `O=C(O)/C=C(\CC(=O)O)C(=O)O` the value was “inactive”; for `c1ccc(C(O[C@@H]2CCCN(CCc3ccc4c(c3)OCO4)C2)c2ccccc2)cc1`, “inactive”.

`CCc1ccc(O)c(OC)c1`: the Potency entry was “inactive”. The same measure, in the same setting: the value for `CCCCCCCCCC(C)C=O` (stereo not given) was “inactive”. Same read-out and setting: the value for `CC(=C(CCOC(=O)C(C)C)SSC(CCOC(=O)C(C)C)=C(C)N(C=O)Cc1cnc(C)nc1N)N(C=O)Cc1cnc(C)nc1N` was “inactive”. On the same count and under the same terms, for `CCCCCCCCCCCCCCCCCCOS(=O)(=O)O` the value was “inactive”.

Values taken from PubChem BioAssay (Tox21).
